Compounds with a hit are over-represented: about 7.5% of the library has one in this group of screens.
Rab9 promoter act = activates the Rab9 promoter | Potency, µM (doses to about 9.22 µM), hits mostly activators | Huh7 Rab9 promoter-luciferase reporter, luminescence, 24 h | 320,000 tested, 2.8% active; further: nearly all actives have a fitted effect of over 60% in size
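Stable Rab9-luc Huh7, 1500 cells/well, 2 h settle; cmpd in DMSO, 24 h, 37 °C/5% CO2; luciferase reagent 10 min RT; luminescence.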
SMN2 splice up = SMN2 splice variant enhancement. 210,000 tested, 2.8% active. HEK293 SMN2-luciferase splicing reporter, luminescence, 30-36 h. Potency, µM (doses to about 46.1 µM), hits mostly activators. AID 1458; further: nearly all actives have a fitted effect of over 55% in size
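HEK293 cells carry an SMN2 minigene-luciferase reporter in which exon 7 inclusion puts luciferase in frame. Cells were seeded at 2000 cells/well, attached for 10-12 hours, then exposed to compounds for 30-36 hours at 37C before ONE-Glo luminescence.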
FLuc modulator = counter-screen for miR-21 project: firefly luciferase inhibitors or activators; P08659; purified FLuc, Km substrates, luminescence inhibition; Potency, µM (top dose mostly 57.5 µM), usual class: inhibitors; 360,000 tested, 6.9% active; further: nearly all actives have a fitted effect of over 55% in size
Target sequence (P08659 whole entry, looked up): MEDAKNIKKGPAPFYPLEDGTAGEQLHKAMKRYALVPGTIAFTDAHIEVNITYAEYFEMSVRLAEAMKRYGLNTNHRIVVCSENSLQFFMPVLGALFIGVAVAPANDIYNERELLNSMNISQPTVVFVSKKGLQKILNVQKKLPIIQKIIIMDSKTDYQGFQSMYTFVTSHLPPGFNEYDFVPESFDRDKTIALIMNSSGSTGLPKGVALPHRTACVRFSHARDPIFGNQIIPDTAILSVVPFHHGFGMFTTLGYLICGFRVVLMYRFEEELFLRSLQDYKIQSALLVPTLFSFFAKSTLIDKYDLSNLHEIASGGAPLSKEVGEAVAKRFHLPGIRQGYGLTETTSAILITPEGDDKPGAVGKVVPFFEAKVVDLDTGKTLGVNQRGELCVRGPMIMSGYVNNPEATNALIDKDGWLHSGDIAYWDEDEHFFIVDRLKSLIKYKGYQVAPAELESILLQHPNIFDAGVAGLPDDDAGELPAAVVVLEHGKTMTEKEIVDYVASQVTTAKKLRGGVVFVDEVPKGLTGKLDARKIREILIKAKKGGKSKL
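Purified P. pyralis luciferase, 10 nM final, with Km-level 10 uM D-luciferin and 10 uM ATP in 50 mM Tris acetate pH 7.5, 10 mM Mg acetate, 0.01% Tween-20, 0.05% BSA; 6-point qHTS titration about 60 µM downward; luminescence read.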
NPC1 promoter act = NPC1 promoter activation | Huh7 NPC1 promoter luciferase reporter, 24 h | AID 485313 | 320,000 tested, 2.4% active | Potency, µM (highest dose often 9.22 µM), hits mostly activators; further: nearly all actives have a fitted effect of over 60% in size
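Luminescence read-out of NPC1 promoter-driven luciferase in stably transfected Huh7 cells; compounds delivered in DMSO and left 24 h at 37C, 5% CO2, qHTS titration format.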
ELG1 genotoxic = induces genotoxicity in HEK293T cells with luciferase-tagged ELG1 | 330,000 tested, 1.3% active | HEK293T ELG1-luciferase reporter, luminescence, 16 h | AID 504466 | Potency, µM (series often up to 46 µM), hits mostly activators; further: nearly all actives have a fitted effect of over 60% in size
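DMSO vehicle served as control against compound-treated ELG1-luciferase HEK293T cells; exposure lasted 16 hr at 37 °C and 5% CO2, followed by ONE-Glo luminescence detection after 30 min.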
Luc counter = counter-screen: inhibitors of Kinase-Glo firefly luciferase. Q27757. Kinase-Glo luciferase, ATP luminescence, 8 min. Potency, µM (titrated, usually from 38.3 µM), usual class: inhibitors. 200,000 tested, 0.28% active. AID 1379; further: nearly all actives have a fitted effect of over 60% in size
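Recombinant Kinase-Glo luciferase, 10 uM ATP (linear range), luciferin; imidazole pH 7.2 / KCl / MgCl2 / Tween / BSA buffer; 8 min RT; luminescence.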
Numbers stand for hits; ! = a repeat was not active; [ ] = dose if it differs, or a comment. The call rests on the fitted dose curve; in most records, active means well fitted curve in the direction sought with a large enough effect; inconclusive means small, poorly fitted or top-dose-only effect, or another doubt; inactive means no such curve, though single readings can be large; an effect the other way counts as inactive or inconclusive.

Cc1ccccc1C(=O)Oc1cccc2c(O)cccc12 was read as Rab9 promoter act inactive, FLuc modulator inconclusive, NPC1 promoter act inactive and ELG1 genotoxic inactive.
For Cc1cc(C)n(-c2ccc(Cl)c(C(=O)O)c2)n1 the results were Rab9 promoter act inactive, FLuc modulator 19µM, NPC1 promoter act inactive, ELG1 genotoxic inactive and Luc counter inactive.
COc1ccc2nc(SCC(=O)N3CC(=O)Nc4ccccc43)c(C#N)cc2c1 was read as Rab9 promoter act inactive, SMN2 splice up inactive, FLuc modulator inconclusive, NPC1 promoter act inactive, ELG1 genotoxic inactive and Luc counter inactive.
`COc1ccc(/C=N/NC(=S)Nc2ccccc2[N+](=O)[O-])cc1O` gave Rab9 promoter act inactive, SMN2 splice up inconclusive, FLuc modulator 0.43µM, NPC1 promoter act inactive, ELG1 genotoxic 5.2µM and Luc counter inactive.
`CCC1CN(C(=O)N2CCC(C(=O)Nc3ccccc3F)CC2)c2ccccc2O1` (stereo not drawn) gave Rab9 promoter act inactive, FLuc modulator 11µM!, NPC1 promoter act inactive and ELG1 genotoxic inactive.
`Brc1ccc(/C=N/Nc2ccccn2)cc1` gave Rab9 promoter act 3.5µM, FLuc modulator 6.7µM, NPC1 promoter act inconclusive, ELG1 genotoxic inconclusive and Luc counter inactive.
For Cc1ccc(C[C@@H](NS(=O)(=O)c2ccc(C(=O)O)cc2)C(=O)O)cc1 the results were Rab9 promoter act inactive, FLuc modulator inactive and NPC1 promoter act inactive.
`Cc1ccc(NC(=O)N2CCN3CCCCC3C2)cc1C` (stereo not drawn) gave FLuc modulator inactive.
Screening CCOc1cc(/C=N/NC(=O)c2nn(C)cc2Br)ccc1OCc1ccccc1Cl returned Rab9 promoter act inactive, SMN2 splice up inactive, FLuc modulator inconclusive, NPC1 promoter act inactive, ELG1 genotoxic inactive and Luc counter inactive.
For COc1cc(/C=N/NC(=O)CCn2nnc3ccccc32)ccc1O the results were Rab9 promoter act inactive, SMN2 splice up inactive, FLuc modulator 15µM, NPC1 promoter act inactive, ELG1 genotoxic inactive and Luc counter inactive.
For Cc1cc(C)c(S(=O)(=O)Nc2ccc(-c3ccc(N4CCCCCC4)nn3)cc2)cc1C the results were FLuc modulator inactive.
For Cc1ccc(-c2nc(Nc3cccc(O)c3)c3ccccc3n2)cc1 the results were Rab9 promoter act inactive, FLuc modulator 21.3µM, NPC1 promoter act inactive and ELG1 genotoxic inactive.
CCOC(=O)c1ccc(NC(=S)NC(=O)c2nn(CC)cc2Br)cc1 was read as Rab9 promoter act inactive, SMN2 splice up inactive, FLuc modulator inactive, NPC1 promoter act inactive, ELG1 genotoxic inactive and Luc counter inactive.
O=C(Nc1cc(Cl)ccc1Cl)Nn1cnnc1 was read as Rab9 promoter act inactive, FLuc modulator inactive, NPC1 promoter act inactive and ELG1 genotoxic inactive.
For CCOC(=O)COc1ccc(-c2nnc(-c3ccccc3)o2)cc1 the results were Rab9 promoter act inactive, FLuc modulator 6µM, NPC1 promoter act inactive, ELG1 genotoxic inactive and Luc counter inactive.
COc1ccccc1C(=O)Nc1ccc(-c2cc(C(F)(F)F)nn2-c2ccccc2)cc1 was read as SMN2 splice up inactive and FLuc modulator inactive.
For N[C@@H]1[C@@H]2[C@@H]3C[C@H]4N(CC[C@@]14C(=O)C(=O)O)CC3=CCO[C@@H]2CC(=O)O the results were SMN2 splice up inactive[9.22 µM] and Luc counter inactive[7.66 µM].
COc1ccc(-c2nnc(Nc3ccc(CC(N)=O)cc3)c3ccccc23)cc1 was read as Rab9 promoter act inactive, SMN2 splice up inactive, FLuc modulator inactive, NPC1 promoter act inactive, ELG1 genotoxic inactive and Luc counter inactive.
Cc1c(Cl)cccc1-n1nnc(-c2nc(-c3ccc4c(c3)OCO4)no2)c1C was read as FLuc modulator 3µM.
For Cc1cc(C)cc(C(=O)n2nc(C)c(S(=O)(=O)N3CCOCC3)c2C)c1 the results were FLuc modulator inactive.
Screening O=C(Nc1ccc(Cl)cc1)c1csc(Cc2ccccc2)n1 returned Rab9 promoter act inconclusive, SMN2 splice up inconclusive, FLuc modulator 5.4µM, NPC1 promoter act inactive, ELG1 genotoxic inconclusive and Luc counter inactive.
`Cc1ccc(Nc2ncnc(-n3cccc3)n2)cc1Cl` gave Rab9 promoter act 3.2µM, FLuc modulator 2.7µM, NPC1 promoter act inconclusive and ELG1 genotoxic inconclusive.
COc1cc(NC(=O)C2CC2)c(OC)cc1NC(=O)c1ccco1 was read as Rab9 promoter act inactive, FLuc modulator inactive, NPC1 promoter act inactive and ELG1 genotoxic inactive.
For Cc1ccnc(NC(=O)c2ccc(Br)s2)c1 the results were Rab9 promoter act 1.6µM, FLuc modulator 2.7µM, NPC1 promoter act 1.1µM and ELG1 genotoxic inconclusive.
Screening O=C(Nc1nccs1)c1c(O)c2c([nH]c1=O)CCCC2 returned Rab9 promoter act 2.2µM, FLuc modulator inconclusive, NPC1 promoter act inconclusive and ELG1 genotoxic inactive.
Screening COc1cccc(C(=O)Nc2ccc(NC(=O)C3CC3)cn2)c1 returned Rab9 promoter act 3.2µM, SMN2 splice up inactive, FLuc modulator 7.6µM, NPC1 promoter act 2µM, ELG1 genotoxic inconclusive and Luc counter inconclusive.
COc1ccccc1Nc1nc(-c2c(C)[nH]c3ccccc23)cs1 was read as Rab9 promoter act inactive, SMN2 splice up 14µM, FLuc modulator 11µM, NPC1 promoter act inactive, ELG1 genotoxic inactive and Luc counter inactive.
`CCN1C(=O)N/C(=C/c2cc(C)n(Cc3ccccc3)c2C)C1=O` gave Rab9 promoter act inconclusive, SMN2 splice up inactive, FLuc modulator 3.4µM, NPC1 promoter act inconclusive, ELG1 genotoxic inactive and Luc counter inactive.
O=C(Nc1cccnc1)c1cc(-c2ccc(F)cc2)on1 was read as Rab9 promoter act inactive, SMN2 splice up inactive, FLuc modulator 2.4µM, NPC1 promoter act inactive, ELG1 genotoxic inactive and Luc counter inactive.
CCOc1c(Cl)cc(/C=C/C(=O)N(CC)CC(=O)NCc2cccs2)cc1OC was read as Rab9 promoter act inactive, FLuc modulator inactive, NPC1 promoter act inactive and ELG1 genotoxic inactive.
For O=C(NNc1ncnc2ccccc12)c1cccc(Cl)c1 the results were Rab9 promoter act 1.8µM, FLuc modulator 2.7µM, NPC1 promoter act inconclusive and ELG1 genotoxic inconclusive.
Screening O=c1[nH]c(/C=C\c2ccccc2F)nc(O)c1[N+](=O)[O-] returned Rab9 promoter act inactive, FLuc modulator inconclusive, NPC1 promoter act inactive and ELG1 genotoxic inactive.
`CCOC(=O)c1csc(NC(=O)c2ccc(OCC)cc2)n1` gave Rab9 promoter act inconclusive, SMN2 splice up inactive, FLuc modulator 6.7µM, NPC1 promoter act inactive, ELG1 genotoxic inactive and Luc counter inactive.

High-throughput results: PubChem, National Center for Advancing Translational Sciences (NCATS)
